Screens deposited in PubChem BioAssay by Sanford-Burnham Center for Chemical Genomics.
An excerpt weighted towards active compounds, which were near 1.4% of everything screened.
GC-A act = GC-A (human) enzyme activation; HEK293 GC-A cells, cGMP TR-FRET, EC30 ANP; 0% at EC30 ANP, 100% saturating ANP; 370,000 tested, 0.14% active; activation, % at 10 µM; in the data active means activation above about 40%
GC-B act = GC-B (human) receptor activation | activation, % at 10 µM | HEK293-GC-B cells, CNP EC30, cGMP TR-FRET; 0% at EC30 CNP, 100% saturating CNP | 370,000 tested, 0.11% active | AID 1920062 | P20594;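 active means activation at 10 µM reaching about 35% in either raw or pattern-adjusted values, limit read from the data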
FAS TE block = inhibitors of human fatty acid synthase thioesterase domain; recombinant FAS-TE, OMFH fluorogenic substrate, fluorescence endpoint; 360,000 tested, 0.67% active; inhibition, % at 15 µM; AID 602261;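 active means compounds whose normalised, plate-corrected inhibition of enzyme fluorescence in the single-dose primary screen is 50% or more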
A3A deaminase = inhibitors of human APOBEC3A DNA deaminase. inhibition, % at 20 µM. 330,000 tested, 0.41% active. AID 493011. recombinant A3A, FAM/TAMRA ssDNA deamination fluorescence;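 active means at least 40% inhibition at 20 µM here, with at most 30% in a related deaminase screen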
Target sequence (P31941 whole entry, looked up): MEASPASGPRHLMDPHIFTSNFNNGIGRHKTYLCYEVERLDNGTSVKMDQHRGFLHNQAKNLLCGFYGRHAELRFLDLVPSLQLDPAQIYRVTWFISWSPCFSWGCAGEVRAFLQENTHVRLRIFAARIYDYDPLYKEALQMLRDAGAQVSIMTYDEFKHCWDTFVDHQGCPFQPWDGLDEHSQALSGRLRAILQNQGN
A3G deaminase = blocks human APOBEC3G single-stranded DNA deamination; Q9HC16; recombinant A3G, ssDNA deamination FAM/TAMRA fluorescence; inhibition, % at 20 µM; AID 493012; 330,000 tested, 0.28% active;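 active means inhibition of at least 40% at 20 µM, with no more than 30% in the related APOBEC3A deaminase screen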
APOBEC3G confirm = confirmation of human APOBEC3G DNA deaminase inhibitors; shares compounds with A3G deaminase; recombinant A3G ssDNA deaminase, UDG/FAM-TAMRA fluorescence; inhibition, % at 20 µM; 890 tested, 72% active;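 active means inhibition reaching a set limit in any replicate at 20 µM, the limit being 80% of the first screen's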
UDG ctr A3G = inhibits E. coli UDG, flagging false APOBEC3G inhibitors; shares compounds with A3G deaminase; UDG counterscreen, FAM/TAMRA oligo fluorescence; inhibition, % at 20 µM; 710 tested, under 10 active; AID 504715;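 active means compounds giving 40% or more inhibition at 20 µM in any one of the three replicates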;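 further: inhibitors lower the FAM signal released by uracil excision and alkaline cleavage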
Target sequence (P12295 whole entry, looked up): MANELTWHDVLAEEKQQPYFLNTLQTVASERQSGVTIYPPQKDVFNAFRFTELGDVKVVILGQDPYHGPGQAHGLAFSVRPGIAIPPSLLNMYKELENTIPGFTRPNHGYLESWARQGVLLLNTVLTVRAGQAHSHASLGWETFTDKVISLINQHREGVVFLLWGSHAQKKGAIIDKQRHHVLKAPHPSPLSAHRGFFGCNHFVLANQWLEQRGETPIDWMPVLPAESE
Of the large screens only hits and unclear results are named; the others gave an inactive call (follow-up assays come after a bar, where shown).

Cc1cccc(OCCn2c(=S)[nH]c3ccccc32)c1	A3G deaminase 62 | APOBEC3G confirm 46 | UDG ctr A3G inactive
CCC(=O)n1nc(-c2ccc(Cl)cc2)nc1N	A3G deaminase 46 | APOBEC3G confirm inactive | UDG ctr A3G inactive
CN(Cc1cn(Cc2ccccc2)nn1)S(=O)(=O)c1ccc(F)cc1Br	none (no result: FAS TE block, A3A deaminase, A3G deaminase)
C#CCNC(=O)C[C@H]1C(=O)N(CCc2ccc(Cl)cc2)C2=CCCC[C@@]21C(=O)OCC	none (no result: FAS TE block, A3A deaminase, A3G deaminase)
COC(=O)[C@]12C[C@H](CC(=O)N3CCCC3)C(=O)N(CCC3=CCCCC3)C1=C[C@H](C(C)C)O[C@@H]2C1CC1	none (no result: FAS TE block, A3A deaminase, A3G deaminase)
Cc1ccc(/C=C/C(=O)NC2CCCCCCC2)o1	A3G deaminase 49.8 | APOBEC3G confirm 37.6 | UDG ctr A3G inactive
CC(C)CC(=O)N[C@H](C(=O)N[C@H](C(=O)N[C@@H](CC(C)C)[C@@H](O)CC(=O)N[C@@H](C)C(=O)N[C@@H](CC(C)C)[C@@H](O)CC(=O)O)C(C)C)C(C)C	A3G deaminase 74.5 | APOBEC3G confirm inactive
CCOC(=O)c1cccc(NC(=O)CN(C)S(=O)(=O)c2ccco2)c1	none (no result: FAS TE block, A3A deaminase, A3G deaminase)
Cc1cc(C(=O)CSc2nnc(N)s2)c(C)n1CCc1ccc(Cl)cc1	none
COc1cccc(/C=C2\CC3(OC(=O)c4cccc(F)c4)CCCN2C3)c1 (stereo not drawn)	none (no result: FAS TE block, A3A deaminase, A3G deaminase)
CC(=O)Nc1ccc(S(=O)(=O)NNC(=O)c2cccc(Cl)c2)cc1	A3G deaminase 75.6 | APOBEC3G confirm inactive
CCOC(=O)c1c2c3c(cccc3[nH]c1=O)C(=O)c1ccccc1-2	A3G deaminase 53 | APOBEC3G confirm inactive | UDG ctr A3G inactive
CC/C(=N/Nc1cccc(C)c1)c1cnnc(SC)n1	A3G deaminase 46 | APOBEC3G confirm inactive
Cc1sc2nc(SCC(=O)c3ccc(O)c(O)c3)n(C)c(=O)c2c1C	none (no result: FAS TE block, A3A deaminase, A3G deaminase)
COc1cc(CNCCNC(=O)c2nonc2N)ccc1OCc1ccc(Cl)cc1	A3G deaminase 79 | APOBEC3G confirm inactive | UDG ctr A3G inactive
Fc1cccc(Cl)c1/C=N/n1c(-c2cccnc2)n[nH]c1=S	A3G deaminase 46 | APOBEC3G confirm 76 | UDG ctr A3G inactive
S=c1[nH]nc(-c2ccccc2)n1C1C=CCCC1 (stereo not drawn)	A3G deaminase 42.1 | APOBEC3G confirm 79.4 | UDG ctr A3G inactive
O=CN1CCN(C(=O)C2CCN(c3ncnc4c3sc3cccc(F)c34)CC2)CC1	none (no result: FAS TE block, A3A deaminase, A3G deaminase)
CCN(CC)C(=O)CC[C@H]1CC[C@]2(CCCN(C(=O)c3ccc4ccccc4n3)C2)O1	none (no result: FAS TE block, A3A deaminase, A3G deaminase)
O=C(Cn1c(=O)n(Cc2ccco2)c(=O)c2c3c(sc21)CCCCC3)c1ccccc1	none
CCc1ccc(-n2c(=O)c3ccccc3n3c(=S)[nH]nc23)cc1	A3G deaminase 60.5 | APOBEC3G confirm 76.3 | UDG ctr A3G inactive
CCOC(=O)C1=C(c2ccccc2)N=c2s/c(=C\c3cc(OC)c(OC)c(OC)c3)c(=O)n2C1c1cccs1 (stereo not drawn)	none
O=C(N[C@H]1C[C@@H]2O[C@H](CO)CC[C@@H]2O[C@@H]1CCc1ccc(-c2cccnc2)cc1)c1cccc(F)c1	none (no result: FAS TE block, A3A deaminase, A3G deaminase)
COc1cccc(CC(=O)O[C@@H]2CCC[C@@]3(C(=O)N(Cc4ccccc4)c4ccccc43)[C@H]2NC(=O)CCc2ccccc2)c1	none (no result: FAS TE block, A3A deaminase, A3G deaminase)
C=CCOC(=O)C1=C(C)N=c2sc(=C3C(=O)N(CC(=O)O)c4ccccc43)c(=O)n2C1c1ccc(OC)cc1 (stereo not drawn)	none (no result: FAS TE block, A3A deaminase, A3G deaminase)
COc1ccccc1-c1nn2c(C3COc4ccccc4O3)nnc2s1 (stereo not drawn)	A3G deaminase 50.9 | APOBEC3G confirm inactive | UDG ctr A3G inactive
CCSS(=O)(=O)c1cccc2cccnc12	A3G deaminase 68 | APOBEC3G confirm 66 | UDG ctr A3G inactive
CCN(CC)C(=O)c1sc2nc(N3CCOCC3)c3c(c2c1N)CCCC3	A3G deaminase 49.4 | APOBEC3G confirm inactive
CN(CC(=O)Nc1n[nH]c(=S)s1)S(=O)(=O)c1cccc2cccnc12	A3G deaminase 75.4 | APOBEC3G confirm 95.1 | UDG ctr A3G inactive
CCOC(=O)c1ccc(N=C2SC(C(=O)NC)CC(=O)N2Cc2ccc(F)cc2)cc1 (stereo not drawn)	none
COc1ccc([C@H]2OC(=O)C[C@H]2C(=O)N2CCN(c3ccccc3Cl)CC2)cc1OC	none (no result: FAS TE block, A3A deaminase, A3G deaminase)
